Assay results reported in PubChem BioAssay AID588689 (Southern Research Specialized Biocontainment Screening …, 2011).
About 1,000 (0.29%) of roughly 340,000 compounds were called active. Cut-off read from the data, not from the text of the source: inconclusive = inhibition above about 29% without an active follow-up result; inactive = below that. Not all results are given here. Potency and affinity values are given separately.

molecular target: Genome polyprotein (Dengue virus type 2 (strain 16681-PDK53)) (UniProt P29991); test: Dengue-2 NS5 methyltransferase inhibitors, primary screen, biochemical, confirmation dose response (AID 588689); settings: Dengue-2 NS5 methyltransferase capping enzyme assay, at 25 µM, stronger effect = higher value

inhibition, inactive:
O=C(COc1ccccc1C(=O)O)Nc1cccc2ccccc12 1.47%
O=C(COc1ccccc1[N+](=O)[O-])Nc1cc(Cl)ccc1C(=O)O 0%
CC(=O)Nc1ccccc1NC(=O)COc1cccc2ccccc12 -2.63%
O=C(Cc1cccc2ccccc12)Nc1cc(Cl)ccc1C(=O)O -1.36%
COc1cc(C(C(=O)NC2CCCC2)N(CCO)C(=O)Cn2nnc(-c3ccc(C)o3)n2)ccc1O (stereo unspecified) 0.83%
COc1ccc(CCNC(=O)CN(c2cc(OC)ccc2OC)S(=O)(=O)c2ccccc2)cc1 -15.3%
N#CC1(c2ccccc2)CCC(=NNS(=O)(=O)c2ccccc2)CC1 (stereo unspecified) -6.67%
CCn1c(SCC(=O)NC2CCCCC2)nnc1-c1cccs1 -2.08%
CCCc1[nH][nH]c(=O)c1C(c1ccc(Cl)cc1)C(C#N)C#N (stereo unspecified) -8.33%
Cc1[nH]n(-c2ccccc2)c(=O)c1-c1ccc(Cl)cc1 -1.62%
CCCc1[nH][nH]c(=O)c1C(c1ccc(Br)cc1)C(C#N)C#N (stereo unspecified) -1.4%
Cc1[nH]n(-c2ccccc2)c(=O)c1C(C[N+](=O)[O-])c1ccc(Cl)cc1 (stereo unspecified) 4.51%
Cc1[nH]n(-c2ccccc2)c(=O)c1C(C[N+](=O)[O-])c1ccc(Br)cc1 (stereo unspecified) 12.4%
COc1ccc(C(c2c(C)[nH]n(C(N)=S)c2=O)C(C#N)C#N)cc1 (stereo unspecified) 28%
Cc1[nH]oc(=O)c1N=Nc1ccc2[nH]c(=O)[nH]c2c1 -0.78%
Cc1c(NC(=O)Nc2cccc(Cl)c2Cl)c(=O)n(-c2ccccc2)n1C 3.9%
C/C(N)=C(/C#N)C(=O)COC(=O)[C@@H](NC(=O)c1ccccc1Cl)C(C)C -7.12%
CCCCc1nnc(SCC(=O)Nc2nccs2)n1CC -0.32%
CC1CCCN(S(=O)(=O)c2ccc3[nH]c(=O)cc(C(=O)NCCCN4CCCCCC4)c3c2)C1 (stereo unspecified) -5.49%
Cc1cccc(N2C(=O)c3ccc(Br)cc3C2=O)n1 -2.38%
O=C1c2cccnc2-c2ncccc21 5.95%
NC1=C(Br)C(=O)c2ncccc2C1=O 20.2%
COC1=C(N)C(=O)c2nc(C)ccc2C1=O 12.3%
O=C(OCC(=O)N1CCOCC1)c1ccc[nH]c1=O -3.24%
CCN(Cc1ccccc1)C(=O)CCNS(=O)(=O)c1cc(Br)cnc1N 2.62%
CC1CCN(c2nc3ccc(C(=O)N4CCN(Cc5ccc6c(c5)OCO6)CC4)cc3s2)CC1 -4.17%
COc1ccc2nc(N3CCCC3)c(C#N)cc2c1 12.8%
COc1ccc2nc(N3CCC(C)CC3)c(C#N)cc2c1 14.4%
CC(=O)Nc1ccc(NC(=O)C(C)OC(=O)CCC2CCCCC2)cc1 (stereo unspecified) 0.32%
CCN(C(=O)COC(=O)/C=C/c1ccc(Cl)c(Cl)c1)c1c(N)n(Cc2ccccc2)c(=O)[nH]c1=O 2.22%
COc1ccccc1OCCCCNC(C)(C)C -1.39%
O=C(Nc1ccc(S(=O)(=O)Nc2ncccn2)cc1)c1ccc(Br)o1 -3.89%
CC1(C)Cc2c(C#N)c(N)sc(=S)c2CO1 4.14%
N#Cc1c(N)sc2c1CCCCCC2 -3.42%
COc1cc2c(cc1OC)C(c1ccccc1F)NCC2 (stereo unspecified) -3.4%
O=C(CN1CCC(NC(=O)c2ccccc2Cl)CC1)NCc1ccccc1 -1.62%
COc1ccc(CNC(=O)C(C)N2CCN(S(=O)(=O)c3ccccc3F)CC2)cc1 (stereo unspecified) -2.2%
COc1cc(/C=C2/C(=O)ON=C2c2ccccc2)ccc1O -8.45%
CCCOc1ccc(/C=C2/C(=O)ON=C2C)cc1Cl 12.4%
COc1ccc(/C=C2/C(=O)ON=C2c2ccccc2)cc1OC -17.6%
C=CCOc1ccc(/C=C2/C(=O)ON=C2C)cc1OC 28.1%
CCOc1cc(/C=C2/C(=O)ON=C2C)ccc1OCc1ccc(F)cc1 24.8%
CCOc1cc(/C=C2\C(=O)ON=C2C)ccc1OCc1ccccc1 -8.01%
CCOc1ccc(Cl)cc1/C=C1/C(=O)ON=C1C 20.2%
CCOc1cc(/C=C2/C(=O)ON=C2C)ccc1O -24.5%
NC(=O)c1ccc(NC(=O)c2cccc(Oc3ccccc3)c2)cc1 -7.28%
CCn1c(CC(=O)Nc2ccccc2)nnc1SCc1nc2ccccc2c(=O)[nH]1 -0.79%
Nc1ncnc2c1ncn2[C@@H]1O[C@H](CNC(=O)[C@H](N)Cc2cscn2)[C@@H](O)[C@H]1O -4.56%
NC(=O)c1cc([N+](=O)[O-])ccc1NCc1cccc(N)c1 -0.8%
COC(=O)Cn1c(=NC(=O)c2ccc(Cl)s2)sc2cc(C)ccc21 4.02%
O=C(NC(=S)NCc1ccccc1)c1ccccc1[N+](=O)[O-] -9.35%
O=C(NCCc1ccccc1)C(=O)Nc1ccc2c(c1)OCCO2 -12.2%
O=C(c1ccc(Cl)c(Cl)c1)N1CCN(c2ccccn2)CC1 -2.38%
COCCN(C(=O)CSc1nnc(-c2ccccc2F)n1N)c1c(N)n(Cc2ccccc2)c(=O)[nH]c1=O 11.2%
CCOc1ccc(OCCCC(=O)NCCOc2ccccc2OC)cc1 -5.46%
Cc1cccc(OCC(=O)NC(=S)Nc2ccc(S(=O)(=O)NC3CCCCC3)cc2)c1 0%
CC(C)(C)C(=O)CSc1nc2c(c(-c3cccs3)c1C#N)CCC2 -8.9%
CN1CCc2nc(SC(C(=O)O)c3ccccc3)c(C#N)c(-c3cccs3)c2C1 (stereo unspecified) 23.2%
Cc1ccc(CNC(=O)CCS(=O)(=O)c2ccc(Br)cc2)cc1 -2.71%
Cc1nc2ccccc2c(=O)n1NC(=O)c1ccc(C(C)(C)C)cc1 -7.84%
O=C(O)CC(NC(=O)C12CC3CC(CC(C3)C1)C2)c1cccc([N+](=O)[O-])c1 (stereo unspecified) 4.1%
